Results filed as inconclusive are left out. Active and inactive are the calls of the source. The call rests on the fitted dose curve; in most records, active means well fitted inhibition curve with a large enough effect; inconclusive means small, poorly fitted or top-dose-only effect; inactive means flat fitted curve, though single readings scatter.
What was measured:
Assay in all cases: qHTS profiling for inhibitors of Plasmodium falciparum proliferation (AID 504749); further: nearly all actives have a fitted effect of over 60% in size
Settings in all cases: P. falciparum in erythrocytes, SYBR Green DNA, 72 h; series mostly up to 28.7 µM
[1] = test system: 7G8
Procedure, shortened: (§1)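 SYBR Green fluorescence (ex 485 nm, em 535 nm) reports parasite DNA after 72 h compound exposure of infected red cells at 0.3% parasitemia, 2.5% hematocrit; signal normalized to 0.29 uM artemisinin and vehicle wells.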

[2] = test system: ATS95
Procedure, shortened: as §1

[3] = test system: CP185
Procedure, shortened: as §1

[4] = test system: CP194
Procedure, shortened: as §1

[5] = test system: CP201
Procedure, shortened: as §1

[6] = test system: CP211
Procedure, shortened: as §1

[7] = test system: CP238
Procedure, shortened: as §1

[8] = test system: CP247
Procedure, shortened: as §1

[9] = test system: CP252
Procedure, shortened: as §1

[10] = test system: CP265
Procedure, shortened: as §1

[11] = test system: CP266
Procedure, shortened: as §1

[12] = test system: CP286
Procedure, shortened: as §1

[13] = test system: CP305
Procedure, shortened: as §1

[14] = test system: CP325
Procedure, shortened: as §1

[15] = test system: DIV30
Procedure, shortened: as §1

[16] = test system: P93_24
Procedure, shortened: as §1

[17] = test system: P94_40
Procedure, shortened: as §1

[18] = test system: PC15
Procedure, shortened: as §1

[19] = test system: SC27B
Procedure, shortened: as §1

[20] = test system: TAB109
Procedure, shortened: as §1

Measured: Potency
Potency means the concentration at half of the fitted maximal effect.

CCCC[C@H]1C(=O)N(c2ccccc2)N(c2ccc(O)cc2)C1=O
inactive: [1] | [2] | [3] | [4] | [5] | [6] | [7] | [8] | [9] | [10] | [11] | [12] | [13] | [14] | [15] | [16] | [17] | [18] | [19] | [20]

CC1CCC(C(C)C)C(O)C1 (stereo not given)
inactive: [1] | [2] | [3] | [4] | [5] | [6] | [7] | [8] | [9] | [10] | [11] | [12] | [13] | [14] | [15] | [16] | [17] | [18] | [19] | [20]

CC(c1ncncc1F)[C@](O)(Cn1cncn1)c1ccc(F)cc1F (stereo not given in full)
inactive: [1] | [2] | [3] | [4] | [5] | [6] | [7] | [8] | [9] | [10] | [11] | [12] | [13] | [14] | [15] | [16] | [17] | [18] | [19] | [20]

CC(=O)NC[C@@H]1CN(c2ccc(N3CCOCC3)c(F)c2)C(=O)O1
inactive: [1] | [2] | [3] | [4] | [5] | [6] | [7] | [8] | [9] | [10] | [11] | [12] | [13] | [14] | [15] | [16] | [17] | [18] | [19] | [20]

CC12C=CC(=O)C=C1[C@@H](F)CC1C2C(O)CC2(C)C1CC[C@]2(O)C(=O)CO (stereo not given in full)
inactive: [1] | [2] | [3] | [4] | [5] | [6] | [7] | [8] | [9] | [10] | [11] | [12] | [13] | [14] | [15] | [16] | [17] | [18] | [19] | [20]

C[C@@H]1C(SC2Cn3cnc[n+]3C2)=C(C(=O)[O-])N2C(=O)[C@H]([C@@H](C)O)[C@@H]12 (stereo not given in full)
inactive: [1] | [2] | [3] | [4] | [5] | [6] | [7] | [8] | [9] | [10] | [11] | [12] | [13] | [14] | [15] | [16] | [17] | [18] | [19] | [20]

OC[C@@H]1O[C@](CO)(O[C@H]2O[C@H](CO)[C@@H](O)[C@H](O)[C@H]2O)[C@H](O)[C@H]1O
inactive: [1] | [2] | [3] | [4] | [5] | [6] | [7] | [8] | [9] | [10] | [11] | [12] | [13] | [14] | [15] | [16] | [17] | [18] | [19] | [20]

CC(=O)NC1[C@H](O)C[C@@](O)(C(=O)O)O[C@H]1[C@H](O)[C@H](O)CO (stereo not given in full)
inactive: [1] | [2] | [3] | [4] | [5] | [6] | [7] | [8] | [9] | [10] | [11] | [12] | [13] | [14] | [15] | [16] | [17] | [18] | [19] | [20]

CO[C@H]1OC2O[C@@]3(C)CC[C@H]4[C@H](C)CC[C@@H]([C@H]1C)[C@@]24OO3 (stereo not given in full)
active: [1] 2.2 nM | [2] 25.1 nM | [3] 31.6 nM | [4] 60.1 nM | [5] 0.0757 µM | [6] 75.7 nM | [7] 22.4 nM | [8] 0.0251 µM | [9] 31.6 nM | [10] 3.2 nM | [11] 67.5 nM | [12] 17.8 nM | [13] 15.1 nM | [14] 15.1 nM | [15] 15.1 nM | [16] 10 nM | [17] 11.2 nM | [18] 11.2 nM | [19] 14.1 nM | [20] 12.6 nM

CC(=O)NC1[C@H]([C@H](O)[C@H](O)CO)OC(C(=O)O)=C[C@H]1N=C(N)N (stereo not given in full)
inactive: [1] | [2] | [3] | [4] | [5] | [6] | [7] | [8] | [9] | [10] | [11] | [12] | [13] | [14] | [15] | [16] | [17] | [18] | [19] | [20]

COc1cccc2c1C(=O)c1c(O)c3c(c(O)c1C2=O)C[C@@](O)(C(=O)CO)C[C@@H]3OC1CC(N)C(O)C(C)O1 (stereo not given in full)
active: [1] 316 nM | [2] 2000 nM | [3] 2240 nM | [4] 4780 nM | [5] 3.79 µM | [6] 1690 nM | [7] 2240 nM | [8] 2.24 µM | [9] 2510 nM | [10] 3980 nM | [11] 3380 nM | [12] 398 nM | [13] 3380 nM | [14] 3790 nM | [15] 4260 nM | [16] 2000 nM | [17] 2000 nM | [18] 2000 nM | [19] 2510 nM | [20] 2000 nM

OCC1O[C@H](O[C@H]2C(O)C(O)C(O)O[C@@H]2CO)C(O)C(O)C1O (stereo not given in full)
inactive: [1] | [2] | [3] | [4] | [5] | [6] | [7] | [8] | [9] | [10] | [11] | [12] | [13] | [14] | [15] | [16] | [17] | [18] | [19] | [20]

Cc1cn([C@H]2CC(F)[C@@H](CO)O2)c(=O)[nH]c1=O (stereo not given in full)
inactive: [1] | [2] | [3] | [4] | [5] | [6] | [7] | [8] | [9] | [10] | [11] | [12] | [13] | [14] | [15] | [16] | [17] | [18] | [19] | [20]

CC(O)C(N)C(=O)O (stereo not given)
inactive: [1] | [2] | [3] | [4] | [5] | [6] | [7] | [8] | [9] | [10] | [11] | [12] | [13] | [14] | [15] | [16] | [17] | [18] | [19] | [20]

C=CC1CN2CCC1CC2[C@@H](O)c1ccnc2ccc(OC)cc12 (stereo not given in full)
active: [1] 50.1 nM | [2] 251 nM | [3] 501 nM | [4] 536 nM | [5] 1.07 µM | [6] 675 nM | [7] 891 nM | [8] 1 µM | [9] 355 nM | [10] 355 nM | [11] 953 nM | [12] 282 nM | [13] 478 nM | [14] 478 nM | [15] 338 nM | [16] 398 nM | [17] 251 nM | [18] 89.1 nM | [19] 891 nM | [20] 112 nM

C=NC(C(=O)NC1C(=O)N2C1SC(C)(C)C2C(=O)O)c1ccccc1 (stereo not given)
inactive: [1] | [2] | [3] | [4] | [5] | [6] | [7] | [8] | [9] | [10] | [11] | [12] | [13] | [14] | [15] | [16] | [17] | [18] | [19] | [20]

CC(=O)OCC(=O)[C@@]1(O)CCC2C3CCC4=CC(=O)C=CC4(C)C3C(O)C[C@]21C (stereo not given in full)
inactive: [1] | [2] | [3] | [4] | [5] | [6] | [7] | [8] | [9] | [10] | [11] | [12] | [13] | [14] | [15] | [16] | [17] | [18] | [19] | [20]

OCC1O[C@@H](O[C@@H]2C(CO)OC(O)C(O)C2O)C(O)C(O)C1O (stereo not given in full)
inactive: [1] | [2] | [3] | [4] | [5] | [6] | [7] | [8] | [9] | [10] | [11] | [12] | [13] | [14] | [15] | [16] | [17] | [18] | [19] | [20]

C=C(NCc1ccccc1)c1ccccc1O
inactive: [1] | [2] | [3] | [4] | [5] | [6] | [7] | [8] | [9] | [10] | [11] | [12] | [13] | [14] | [15] | [16] | [17] | [18] | [19] | [20]

Reference: PubChem BioAssay (NCATS)
